PubChem BioAssay AID720580 (National Center for Advancing Translational Sciences (NCATS), 2013)
The whole screen tested about 330,000 compounds, of which about 1,500 (0.45%) were called active. Roughly 6% stayed inconclusive and do not appear here. Shown is part of a subset that was picked to be rich in actives. Unmarked numbers belong to inactive results. Calls come from the whole dose curve; tested in A549 cells.

Assay: qHTS for Stage-Specific Inhibitors of Vaccinia Orthopoxvirus: Venus Reporter Primary qHTS; note: nearly all actives have a fitted effect of over 30% in size
Settings: Vaccinia virus Venus reporter expression, fluorescence; series mostly up to 36.5 µM; activity change, negative = inhibition: at the top concentration
% is set by controls: 0 for no effect and ±100 for the full control effect; potency is the fitted concentration of half-maximal effect.

| Compound | Potency | activity change, negative = inhibition |
| --- | --- | --- |
| COc1ccc(NC(=O)CN(C)CC(=O)Nc2cccc(C(F)(F)F)c2)cc1 |  | -12.9% |
| Cc1ccc(NC(=O)Nc2cccc(C(F)(F)F)c2)nc1 |  | -3.51% |
| CN(Cc1ccccc1F)c1cc2c(c3c1ccn3C)C1CCC2O1 (stereo unspecified) |  | -5.91% |
| COC(=O)[C@@]12C[C@@H](CC(=O)N3CCCCC3)C(=O)N(Cc3ccc4c(c3)OCO4)C1=CCC(C)(C)C2 |  | -19.4% |
| CC(C)C[C@H](CO)Nc1nc(N(C)c2cccc(Cl)c2)c2ncn(C(C)C)c2n1 |  | -28.6% |
| CN(O)C(=S)c1ccccc1 | 11.2 µM (active) |  |
| CCCCCn1nnnc1-c1nc2cc3ccccc3cc2[nH]c1=O |  | 64.3% |
| CCC(C(=O)NCc1ccccc1)n1c(Cc2cc(F)cc(F)c2)nc2ccccc21 (stereo unspecified) |  | -13.7% |
| Cc1csc(NCC(=O)c2c[nH]c3ccccc23)n1 |  | -23% |
| COc1ccc(/C=C/c2ccnc3ccccc23)cc1OC |  | -15.9% |
| COc1cc(C=C(OC(C)=O)c2ccc3c(c2)OCO3)cc(OC)c1OC |  | -4.33% |
| O=C(NCc1cccnc1)c1cc(C2CCCN(C(=O)C3CCCCC3)C2)on1 (stereo unspecified) |  | 1.16% |
| O=c1[nH]c(NCCO)nnc1Cc1ccc(Cl)cc1 |  | 1.34% |
| CCCCCCCNc1ccc(/C=C/c2ccnc3ccccc23)cc1 |  | 14.6% |
| CO[C@H]1O[C@@H]2O[C@@]3(C)CC[C@@H]4[C@@H](C)CC[C@@H]([C@H]1C)[C@@]24OO3 |  | -8.19% |
| CC(=O)N1Cc2cc(C(=O)NCc3cccc(F)c3)nc(-c3cccc(C4=CCCC4)c3)c2[C@H]1CCO |  | -20.8% |
| CCOC(=O)C1CCCN(C(=O)/C=C/c2ccc(OC)cc2)C1 (stereo unspecified) |  | -0.189% |
| Cc1oc2c(c1C(=O)N1CCOCC1)C(=O)c1ccccc1C2=O | 3.16 µM (active) |  |
| c1cncc(CNCCc2c[nH]c3ccccc23)c1 |  | -2.23% |
| CCCCNC(=O)C[C@@H]1C[C@@]2(C(=O)OC)CC(C)(C)CC=C2N(Cc2ccco2)C1=O |  | -17.4% |
| CCOC(=O)[C@]12CCCC=C1N(Cc1ccc3c(c1)OCO3)C(=O)[C@H](CC(=O)N1CCN(C(=O)c3ccco3)CC1)C2 |  | -3.23% |
| S=c1[nH]c(=S)c2n[nH]nc2[nH]1 |  | -10.3% |

| Compound | Potency | activity change, negative = inhibition |
| --- | --- | --- |
| COc1ccc(-c2nc(=N)sn2-c2ccccc2)cc1 |  | -26.5% |
| O=S1(=O)CC(N2CCN(Cc3ccccc3F)CC2)CN1Cc1cn(Cc2ccccc2)nn1 (stereo unspecified) |  | -1.01% |
| CC(C)C1C(=O)N(Cc2cn(CCC3OCCO3)nn2)CCS(=O)(=O)N1Cc1ccc(-c2ccccc2C(F)(F)F)cc1 (stereo unspecified) |  | -11.9% |
| CC(C)n1cnc2c(Nc3cccc(Cl)c3)nc(N(CCO)CCCO)nc21 | 11.2 µM (active) |  |
| CCOc1ccc(CCN2C(=S)N([C@@H](CC(C)C)CN3CCC[C@@H]3CN3C(=S)NC[C@@H]3Cc3ccc(O)cc3)C[C@@H]2CC(C)C)cc1 |  | -12.4% |
| CC(C)(C)c1ccc(C(=O)C[n+]2cccc3cc(Cl)ccc32)cc1 |  | 313% |
| CCC(C)N1C(=O)S/C(=C/c2ccc(Sc3nc4ccccc4[nH]3)o2)C1=O (stereo unspecified) | 11.2 µM (active) |  |
| COc1cc(NC(=O)c2[nH]cnc2C(N)=O)cc(C(=O)Nc2cccc(C(F)(F)F)c2)c1 | 10 µM (active) |  |
| Cc1cc(C)n2c(NCc3ccccc3)c(CC(C)C)nc2n1 |  | 18.6% |
| CCc1nc2c(OCc3ccc(C(=O)OC)cc3)cccn2c1N(C)C(=O)C(C)C |  | -10.2% |
| Cc1cn(COC/C=C/c2ccccc2)c(=O)[nH]c1=O |  | -11% |
| O=C(c1ccc(C(F)(F)F)cc1)N1CCC(=O)N([C@H](COCc2ccccc2)Cc2ccccc2)CC1 |  | -11.3% |
| COC1C(O)C(C)OC(OC2CCC3(C=O)C(CCC4C3CCC3(C)C(C5=CC(=O)OC5)CCC43O)C2)C1O (stereo unspecified) | 0.1 µM (active) |  |
| COC(=O)c1ccc(NC(=O)CSc2nnc(C3CC3)n2C)cc1 |  | -11.9% |
| CN(C)c1ccc(/C=C/C=C/c2ccnc3ccccc23)cc1 |  | 128% |
| O=C(Nc1ccccc1Cl)/C(Cl)=C(\Cl)S(=O)c1ccccc1 (stereo unspecified) | 10 µM (active) |  |
| CCCCn1nnnc1C(c1cccc(OC)c1OC)N1CCN(C/C=C/c2ccccc2)CC1 (stereo unspecified) |  | -4.84% |
| O=C(Nc1ccc2c(c1)OCCO2)C(C1CC1)N1CCC(Cc2ccccc2)CC1 (stereo unspecified) |  | 1.13% |
| COc1c(Cl)cc(Cl)cc1C(=O)Nc1cccc2cccnc12 |  | 0.266% |
| Cc1ccc(S(=O)(=O)N2[C@@H](Cc3ccccc3)CO[C@H]2CC(=O)OCc2ccccc2)cc1 |  | -15.6% |
| CCOCCC(=O)Nc1ccc2c(c1)c(=O)n(C)n2-c1ccc2ccccc2c1 |  | -25.4% |
| C=CCC[C@H](CCCCC)OC(=O)/C=C/[C@H](O)[C@@H](O)C[C@@H](O)CC=C |  | -17.3% |

| Compound | Potency | activity change, negative = inhibition |
| --- | --- | --- |
| COC(=O)c1ccc2nc(-c3ccc(C)cc3)c(Cc3ccc(OC)cc3C)n2c1 |  | -2.33% |
| c1ccc(Cc2c(-c3ccco3)nc3c4ccccc4ccn23)cc1 |  | -0.586% |
| COc1cccc(OCc2nnc3n2N=C(c2ccccc2)C(CC(=O)O)S3)c1 (stereo unspecified) |  | -0.775% |
| O=c1[nH]nc(SCCS(=O)(=O)c2ccc(F)cc2)n1-c1ccccc1C(F)(F)F | 3.16 µM (active) |  |
| CCOC(=O)N1CCN(C(=O)C[C@@H]2C[C@@]3(C(=O)OC)CCCCC=C3N(CCC3=CCCCC3)C2=O)CC1 | inactive |  |
| N#Cc1cccc(NC(=O)c2cc(C3CCCCN3C(=O)CCc3ccccc3)on2)c1 (stereo unspecified) |  | -6.64% |
| CC1(C(=O)O)CCCN(C(=O)/C=C/c2ccccc2)C1 (stereo unspecified) |  | -5.44% |
| COc1ccc(/C=C2\SC(=S)N(CCC(=O)N3CCOCC3)C2=O)cc1OC |  | -26.8% |
| COc1cccc(CNCCc2c[nH]c3ccccc23)c1OCc1ccccc1F | 10 µM (active) |  |
| C/C(=N\NC(=O)Cc1ccc(Cl)cc1)c1ccccn1 | 6.31 µM (active) |  |
| COC(=O)[C@]12CCCCC=C1N(Cc1ccco1)C(=O)[C@H](CC(=O)NCC1CCCCC1)C2 |  | -1.07% |
| CCCCn1c(N)c(N(CCOC)C(=O)c2cccc(OCc3ccccc3)c2)c(=O)[nH]c1=O |  | -6.07% |
| COC(=O)[C@]12CCCCC=C1N(Cc1ccco1)C(=O)[C@H](CC(=O)NCCCCc1ccccc1)C2 |  | -2.07% |
| Cc1cc2nc(-c3ccc(Cl)cc3)c(Cc3cccc(F)c3)n2c(C)c1Br |  | 6.13% |
| CC(C)(C)CC(C)(C)NCC(O)COCCOc1ccc(Br)cc1 (stereo unspecified) | 10 µM (active) |  |
| COc1ccc(CN(Cc2ccccc2)C(=O)c2ccc(O)cc2)cc1COc1ccc(NC(C)=O)cc1 |  | -14.1% |
| Cc1cnc(NC(=O)CSc2nnc(-c3ccc(Cl)cc3Cl)n2N)s1 |  | -22.3% |
| COc1ccc(S(=O)(=O)NCCc2c[nH]c3ccccc23)cc1OC |  | 1.43% |
| COc1cccc(CNC(=O)[C@@H]2CCCN2C(=O)[C@@H]2CCCN2C(=O)c2ccccc2)c1 |  | 2.4% |
| CCOC(=O)N1C(=O)C[C@](Sc2ccc(C)cc2)(C(=O)OC)[C@H]1c1ccccc1 |  | 8.58% |
| Cc1cccc(NC(=O)c2nnn(-c3cccc(C(F)(F)F)c3)c2N)c1 |  | -9.05% |
| CCCCC[C@H](C)N1C[C@@H](COCc2ccccc2)Oc2cc(N3CC[C@@H](N(C)C)C3)ccc2S1(=O)=O |  | -10.3% |
